# Results as given in PubChem BioAssay.
# Where “and” joins values, the source holds several entries; their conditions need not be identical. Equal entries are not always repeated. Calls of active or inactive are those of the source.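 The calls were made as follows, unless noted: active = mean z-score across replicates of 1.96 or higher in either the MELAS or the Rieske mutant cell line; inactive = the rest.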
# Tests used:
# [1] = viability loss with induced miR-34 in A549 – imaging, A549 dox-inducible miR-34, nuclei and caspase counts, primary screen (AID 1347080;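 active = compounds whose cell count with miR-34 switched on is under 0.7 times the count with it off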); conditions: A549 miR-34 inducible, Hoechst nuclei count, 48 h
# [2] = MELAS cybrid and Rieske KO viability enhancers – cell-based, MELAS cybrids, Rieske KO mouse fibroblasts, CellTiter-Glo, primary screen (AID 1508586); conditions: low glucose;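 also: z relative to plate mean and SD of compound and empty wells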
# [3] = stronger effect = lower value, cell number ratio, induced over uninduced
# [4] = measured here: relative caspase fold change +Dox/-Dox
# [5] = measured here: total cells with miR-34 induction, stronger effect = lower value
# [6] = measured here: total cells without miR-34 induction
# [7] = MELAS cybrid survival, CellTiter-Glo 48 h, stronger effect = higher value
# [8] = Rieske KO mouse fibroblast survival, CellTiter-Glo 72 h
# Also: test concentration not given here.
Structure (SMILES),"fold change [1, 3]","fold change [1, 4]","cell count [1, 5]","cell count [1, 6]","z-score [2, 7]","z-score [2, 8]"
CC(C)(Cc1ccc2ccccc2c1)NCC(O)COc1cccc(Cl)c1C#N (stereo unspecified),0.92 (inactive),0.745,8560,9310,-0.327 (inactive),0.584
O=C1c2c(O)cc(O)cc2OC(c2cc(O)c(O)c(O)c2)C1O (stereo unspecified),0.92 (inactive),0.77,9760,10600,-0.325 (inactive),0.635
CCCC(NC(=O)C1[C@H]2CCC[C@H]2CN1C(=O)C(NC(=O)C(NC(=O)c1cnccn1)C1CCCCC1)C(C)(C)C)C(=O)C(=O)NC1CC1 (stereo partly specified),0.872 (inactive),1.37,5460,6260,-0.469 (inactive),0.214
CC1C(=O)O[C@H]2C(O)C34C5CC(C(C)(C)C)C36C(O)C(=O)O[C@H]6O[C@]4(C(=O)O5)[C@@]12O (stereo partly specified),0.925 (inactive),1.45,7630,8250,-0.353 (inactive),-0.351
COc1c(O)cc2c(c1O)[C@@H]1OC(CO)C(O)C(O)[C@H]1OC2=O (stereo partly specified),0.888 (inactive),1.9,8260,9300,-0.313 (inactive),0.533
C=C1c2cccc(O)c2C(O)=C2C(=O)[C@]3(O)C(O)=C(C(N)=O)C(=O)C(N(C)C)[C@@H]3C(O)[C@H]12 (stereo partly specified),0.858 (inactive),1.09,7630,8890,5.63 (active),0.965
CC(C)CC(NC(=O)CNC(=O)c1cc(Cl)ccc1Cl)B1OC(=O)CC(CC(=O)O)(C(=O)O)O1 (stereo unspecified),0.814 (inactive),0.899,1600,1960,-0.37 (inactive),-3.79
COC(c1ccccc1)(c1ccccc1)C(Oc1nc(C)cc(C)n1)C(=O)O (stereo unspecified),0.951 (inactive),0.955,7820,8220,-0.106 (inactive) and 0.539 (inactive),0.0441 and -0.167
COC(=O)NC(C)CNc1nccc(-c2cn(C(C)C)nc2-c2cc(Cl)cc(NS(C)(=O)=O)c2F)n1 (stereo unspecified),0.982 (inactive),0.272,5200,5290,0.61 (inactive),1.4
Cc1cc(NC(=O)c2cccc(NC(=O)C=CCN(C)C)c2)ccc1Nc1nccc(-c2cccnc2)n1,0.969 (inactive),0.805,6190,6390,-0.659 (inactive),0.143
C[C@@H]1COc2c(N3CCN(C)CC3)c(F)cc3c(=O)c(C(=O)O)cn1c23,0.906 (inactive),0.634,8330,9190,-0.0742 (inactive),0.213
COC(=O)CCSCc1ccc(-c2onc(C)c2NC(=O)OC(C)c2ccccc2Cl)cc1 (stereo unspecified),0.847 (inactive),0.706,6550,7730,-0.226 (inactive),-0.128
CCOC(=O)c1ccc(NC2CCCCC2)c(N)c1,0.937 (inactive),0.358,7670,8180,-0.371 (inactive),0.61
NC1CC1c1ccc(-c2cccc(O)c2)cc1 (stereo unspecified),0.891 (inactive),0.382,7530,8450,-0.398 (inactive),0.0465
COc1cc2c(cc1O)CC[C@@H]1[C@H]2CC[C@]2(C)C(O)CC[C@@H]12 (stereo partly specified),1.05 (inactive),0.703,1820,1740,1.32 (inactive),0.434
CCN(CC)CCOC(=O)c1ccc(N)cc1Cl,0.9 (inactive),1.29,9150,10200,-0.309 (inactive),-0.153
CC(=NNC(=S)N1CCC1)c1ccccn1,0.887 (inactive),0.742,1950,2200,7.64 (active),-5.36
CC1C[C@H]2[C@@H]3CCC4=CC(=O)C=C[C@]4(C)[C@]3(Cl)C(O)C[C@]2(C)[C@]1(OC(=O)c1ccco1)C(=O)CCl (stereo partly specified),0.916 (inactive),0.877,4380,4780,-0.46 (inactive),-0.518
CC(=O)OC1C(=O)[C@]2(C)C(O)CC3OC[C@@]3(OC(C)=O)C2C(OC(=O)c2ccccc2)[C@]2(O)CC(OC(=O)C(O)C(NC(=O)c3ccccc3)c3ccccc3)C(C)=C1C2(C)C (stereo partly specified),0.984 (inactive),0.702,1360,1380,1.51 (inactive),0.434
C#C[C@@]1(O)CC[C@H]2[C@@H]3CCC4=CC(=O)CC[C@@H]4[C@@H]3CC[C@@]21CC,0.929 (inactive),0.428,7310,7880,-0.214 (inactive),0.0474
Cc1nc(C#Cc2ccnc(Cl)c2)c(C)n1-c1ccc(OC(F)(F)F)cc1,1.01 (inactive),0.784,6890,6830,-0.149 (inactive),0.0252
CCC(C)C(=O)OC1CCC=C2C=CC(C)C(CCC3CC(O)CC(=O)O3)[C@H]21 (stereo partly specified),0.904 (inactive),0.982,4680,5180,-0.482 (inactive),-0.195
COc1cc(CCc2cc(NC(=O)c3ccc(N4CC(C)NC(C)C4)cc3)n[nH]2)cc(OC)c1 (stereo unspecified),0.767 (inactive),0.948,4590,5980,-0.509 (inactive),-1.9

Structure (SMILES),"fold change [1, 3]","fold change [1, 4]","cell count [1, 5]","cell count [1, 6]","z-score [2, 7]","z-score [2, 8]"
OCC(O)C(O)C(O)C(O)CO (stereo unspecified),0.977 (inactive) and 0.927 (inactive),0.781 and 0.815,7830 and 9620,8020 and 10400,-0.426 (inactive) and -0.241 (inactive),-0.124 and 0.173
CC(C)C(=O)Oc1ccc(CO)cc1C(CCN(C(C)C)C(C)C)c1ccccc1 (stereo unspecified),0.941 (inactive),0.385,8240,8760,0.0306 (inactive),0.055
O=C1CCC[C@@H]2[C@@H]3CCC[N+]4([O-])CCC[C@H](CN12)[C@@H]34 (stereo partly specified),0.977 (inactive),0.789,9620,9840,-0.359 (inactive),0.579
CC(C)CC(CC(=O)NO)C(=O)NC(Cc1ccc2ccccc2c1)C(=O)NC(C)C(=O)NCCN (stereo unspecified),0.928 (inactive),0.561,8260,8900,-0.492 (inactive),-0.379
NC1CCCN(c2c(C=C3SC(=O)NC3=O)cccc2-c2ccccc2)C1 (stereo unspecified),0.91 (inactive),0.316,8290,9110,-0.282 (inactive),0.224
CNC(=O)C(Cc1ccccc1)NC(=O)C(CC(C)C)C(CSc1cccs1)C(=O)NO (stereo unspecified),0.843 (inactive),0.442,6630,7870,0.43 (inactive),1.14
CNC(=C[N+](=O)[O-])NCCSCc1ccc(CN(C)C)o1,0.921 (inactive),0.82,7800,8470,-0.3 (inactive),-0.112
CC1(C)CCC[C@@]2(C)[C@H]3CC(=O)O[C@]3(C)CC[C@@H]12,0.913 (inactive),0.659,9360,10200,-0.354 (inactive),1.06
CC(OC1OCCN(Cc2nn(P(=O)(O)O)c(=O)[nH]2)C1c1ccc(F)cc1)c1cc(C(F)(F)F)cc(C(F)(F)F)c1 (stereo unspecified),1.01 (inactive),0.443,5980,5920,-0.192 (inactive),-0.0927
O=C(C=Cc1ccc(O)c(O)c1)c1ccc(O)cc1O,0.953 (inactive),0.45,8780,9210,-0.304 (inactive),-0.063
CCc1cnn2c(NCc3ccc[n+]([O-])c3)cc(N3CCCCC3CCO)nc12 (stereo unspecified),1.13 (inactive),0.956,1750,1550,1.14 (inactive),-3.25
C=CC[N+]1(C2C[C@H]3[C@@H]4CC[C@H]5CC(O)C(N6CCOCC6)C[C@]5(C)[C@@H]4CC[C@]3(C)C2OC(C)=O)CCCC1 (stereo partly specified),0.951 (inactive),0.974,8100,8520,-0.403 (inactive),0.424
COc1cc(C2c3cc4c(cc3C(OC3OC5COC(c6cccs6)OC5C(O)C3O)C3COC(=O)[C@H]23)OCO4)cc(OC)c1O (stereo partly specified),1.06 (inactive),0.936,1550,1460,0.486 (inactive),0.638
CC(CCC(=O)O)C1CC[C@H]2[C@@H]3CC[C@@H]4CC(O)CC[C@]4(C)[C@H]3CC[C@]12C (stereo partly specified),0.884 (inactive),1.13,7640,8650,-0.0806 (inactive),-0.272
Cc1cc(N2CCOCC2)cc2[nH]c(-c3c(NCC(O)c4cccc(Cl)c4)cc[nH]c3=O)nc12 (stereo unspecified),1.08 (inactive),0.775,928,858,-0.143 (inactive),-0.73
CCC(Nc1ncnc2nc[nH]c12)c1nc2cccc(F)c2c(=O)n1-c1ccccc1 (stereo unspecified),0.873 (inactive),0.869,6860,7860,-0.15 (inactive),0.351
CCC1OC(=O)C(C)C(OC2C[C@@](C)(OC)C(O)C(C)O2)C(C)C(OC2OC(C)CC(N(C)C)C2O)[C@@](C)(O)CC(C)C(=O)C(C)C(O)[C@]1(C)O (stereo partly specified),0.879 (inactive),1.14,7750,8820,-0.0604 (inactive),0.782
CC(=O)C1CC[C@H]2[C@@H]3CC=C4CC(O)CC[C@]4(C)[C@@H]3CC[C@]12C (stereo partly specified),0.983 (inactive),0.867,7780,7910,-0.328 (inactive),0.251
CCCC(NC(=O)C(C#N)=Cc1cccc(Br)n1)c1ccccc1 (stereo unspecified),0.929 (inactive),0.922,824,888,3.82 (active),-1.38
CCOC(=O)C(N)Cc1ccc(-c2cc(OC(c3ccc(Cl)cc3-n3ccc(C)n3)C(F)(F)F)nc(N)n2)cc1 (stereo unspecified),0.982 (inactive),0.783,8120,8260,0.073 (inactive),0.184
C=C1CCC(O)CC1=CC=C1CCC[C@@]2(C)[C@H]1CC[C@H]2C(C)CCCC(C)(C)O (stereo partly specified),0.933 (inactive),0.682,7650,8200,-0.475 (inactive),0.00368
OCC(O)C(O)CO (stereo unspecified),0.967 (inactive),0.463,8430,8720,-0.193 (inactive),-0.162
COC1C=CO[C@]2(C)Oc3c(C)c(O)c4c(O)c(c5c(nc6cc(C)ccn65)c4c3C2=O)NC(=O)C(C)=CC=CC(C)C(O)C(C)C(O)C(C)C(OC(C)=O)C1C (stereo partly specified),0.885 (inactive),1.2,7180,8110,-0.112 (inactive),0.022
